PubChem BioAssay (NCATS)
Results filed as inconclusive are left out. Where a call stands in place of a potency, no number is given. Calls of active or inactive are those of the source. The call rests on the fitted dose curve; in most records, active means well fitted curve in the direction sought with a large enough effect; inconclusive means small, poorly fitted or top-dose-only effect, or another doubt; inactive means no such curve, though single readings can be large; an effect the other way counts as inactive or inconclusive.

Columns and labels:
[1] = molecular target: Glutathione peroxidase 1 (Homo sapiens) (UniProt P07203); experiment: Primary qHTS Assay for Inhibitors of Recombinant Selenoprotein Glutathione Peroxidase 1 (GPX1) (AID 1845191); further: nearly all actives have a fitted effect of over 65% in size
Chain of Glutathione peroxidase 1 (Homo sapiens) (P07203 whole entry, looked up): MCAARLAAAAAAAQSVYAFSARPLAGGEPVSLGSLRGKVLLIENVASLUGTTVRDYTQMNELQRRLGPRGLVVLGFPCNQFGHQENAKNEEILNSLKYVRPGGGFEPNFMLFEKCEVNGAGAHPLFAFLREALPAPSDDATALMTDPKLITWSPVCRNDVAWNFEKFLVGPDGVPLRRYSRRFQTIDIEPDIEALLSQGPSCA
Summary of the method: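 10 nM GPX1 + cpd, 30 min RT; start w/ 1 mM GSH, 0.5 mM cumene hydroperoxide, 0.5 mM NADPH, 100 nM GR, 0.01% BSA; buffer 50 mM Tris-HCl pH 7.5, 2 mM EDTA, 150 mM NaCl; Fl 340/450, 0 & 15 min.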

[2] = molecular target: Phospholipid hydroperoxide glutathione peroxidase GPX4 (Homo sapiens) (UniProt P36969); experiment: Primary qHTS Assay for Inhibitors of Recombinant Selenoprotein Glutathione Peroxidase 4 (GPX4) (AID 1845192); further: series mostly up to about 50 µM; nearly all actives have a fitted effect of over 65% in size
Chain of Phospholipid hydroperoxide glutathione peroxidase GPX4 (Homo sapiens) (P36969 whole entry, looked up): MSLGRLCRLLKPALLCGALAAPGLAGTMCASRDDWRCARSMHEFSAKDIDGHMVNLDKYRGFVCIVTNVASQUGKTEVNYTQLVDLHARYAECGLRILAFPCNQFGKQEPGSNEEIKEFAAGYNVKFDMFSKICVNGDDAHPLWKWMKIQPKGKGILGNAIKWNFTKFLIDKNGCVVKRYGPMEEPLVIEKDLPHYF
Summary of the method: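 NADPH consumption, followed by fluorescence at 340/450 nm between 0 and 15 min, reports GPX4 activity via coupled glutathione reductase (100 nM). Enzyme 200 nM was pre-exposed to compound 30 min; 0.5 mM cumene hydroperoxide and 1 mM GSH served as substrates.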

[3] = molecular target: Luciferin 4-monooxygenase (Photinus pyralis) (UniProt P08659); experiment: Primary firefly luciferase (FLuc) qHTS assay for identification of artifact compounds. (AID 1845220); further: nearly all actives have a fitted effect of over 60% in size; further: potency means the concentration at half of the fitted maximal effect
Summary of the method: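 FLuc 10 nM; luciferin 10 uM; ATP 10 uM; Tris-acetate pH 7.6, Mg-acetate 10 mM; 15 min RT preincubation; 5 min reaction; luminescence.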

[4] = system: Nanoluciferase (engineered Oplophorus gracilirostris luciferase); experiment: Primary Nanoluciferase (NLuc) qHTS assay for identification of artifact compounds. (AID 1845222);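 further: NLuc secreted into diluted conditioned medium of S16 cells; series mostly up to about 54 µM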
Summary of the method: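 NLuc from S16 cell medium (1:55) plus test compounds, 15 min, room temperature. Luminescence after Nano-Glo (1:100) addition, 5 min.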

[5] = Primary redox qHTS assay for identification of artifact compounds. (AID 1845223)
Summary of the method: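 Amplex Red (25 uM) and HRP (250 mU/mL) in HBSS, with compounds for 15 min, then 250 uM DTT for 30 min, room temperature, dark. Fluorescence 525/598 nm read; normalized to DMSO and 10 uM DA3003; Hill fit.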

[6] = molecular target: Cytochrome P450 3A4 (Homo sapiens) (UniProt P08684); experiment: qHTS for inhibitors of CYP3A4 against the NCATS DSHEA and TCM libraries (AID 1919971);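 further: inhibition lowers luminescence from luciferin made by CYP3A4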
Chain of Cytochrome P450 3A4 (Homo sapiens) (P08684 whole entry, looked up, canonical isoform): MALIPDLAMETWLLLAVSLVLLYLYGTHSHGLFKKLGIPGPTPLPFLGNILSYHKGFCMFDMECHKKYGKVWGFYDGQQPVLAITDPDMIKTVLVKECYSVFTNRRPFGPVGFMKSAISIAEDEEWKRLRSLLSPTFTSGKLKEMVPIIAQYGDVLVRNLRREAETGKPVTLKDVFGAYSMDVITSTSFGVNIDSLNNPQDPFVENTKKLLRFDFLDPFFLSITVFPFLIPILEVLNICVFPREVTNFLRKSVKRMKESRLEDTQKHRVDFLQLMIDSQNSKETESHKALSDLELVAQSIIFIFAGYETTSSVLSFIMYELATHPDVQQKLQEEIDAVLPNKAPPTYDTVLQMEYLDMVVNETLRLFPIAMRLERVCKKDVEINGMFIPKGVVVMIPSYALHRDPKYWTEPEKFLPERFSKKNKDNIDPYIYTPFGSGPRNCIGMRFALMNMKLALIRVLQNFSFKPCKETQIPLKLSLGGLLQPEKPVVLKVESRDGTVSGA
Summary of the method: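 Read-out is luminescence after P450-Glo detection (30 min, RT). Before that: 15 min compound–enzyme preincubation, then 30-45 min reaction with 1x NADPH regeneration solution, substrate concentration isoform-specific.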

[7] = molecular target: Cytochrome P450 2D6 (Homo sapiens) (UniProt P10635); experiment: qHTS for inhibitors of CYP2D6 against the NCATS DSHEA and TCM libraries (AID 1919972)
Chain of Cytochrome P450 2D6 (Homo sapiens) (P10635 whole entry, looked up): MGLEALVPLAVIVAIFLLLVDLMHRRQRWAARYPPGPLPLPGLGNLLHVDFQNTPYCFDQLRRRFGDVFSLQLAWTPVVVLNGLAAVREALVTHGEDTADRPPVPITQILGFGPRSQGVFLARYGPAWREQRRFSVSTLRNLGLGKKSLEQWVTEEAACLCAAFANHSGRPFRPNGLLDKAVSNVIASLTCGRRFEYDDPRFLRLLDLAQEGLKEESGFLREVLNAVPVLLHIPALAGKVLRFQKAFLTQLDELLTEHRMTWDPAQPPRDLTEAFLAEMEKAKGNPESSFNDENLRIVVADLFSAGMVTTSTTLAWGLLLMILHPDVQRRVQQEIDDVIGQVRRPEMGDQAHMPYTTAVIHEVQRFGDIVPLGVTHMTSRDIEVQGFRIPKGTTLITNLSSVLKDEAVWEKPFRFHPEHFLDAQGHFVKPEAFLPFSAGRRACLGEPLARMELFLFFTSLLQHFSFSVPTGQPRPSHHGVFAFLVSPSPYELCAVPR
Summary of the method: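 Luminescent P450-Glo read-out of CYP2D6 turnover of a luciferin substrate after NADPH-driven reaction of 30-45 min at room temperature. Compounds were first preincubated 15 min with enzyme at titrated concentrations; quinidine was the intraplate control.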

[8] = Primary fluorescence-based thiol-reactive (MSTI) qHTS assay for identification of artifact compounds. (AID 1845221);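 further: series mostly up to about 54 µM; thiol-reactive compounds lower the probe fluorescence signal; nearly all actives have a fitted effect of over 65% in size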
Summary of the method: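 In PBS pH 7.4 with 2% DMSO, each compound met 4 uM MSTI for one hour at ambient temperature, shielded from light, before fluorescence detection.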

**Q.** Which Potency [1] does the source give for `CC1CC[C@]2(C(=O)O)CC[C@]3(C(=O)O)C(=CCC4[C@@]5(C)CC[C@H](OC6OC(C)C(O)C(OC7OC(CO)C(O)C(O)C7O)C6O)C(C)(C)C5CC[C@]43C)C2C1C` (some centres not stated) here?
**A.** inactive

**Q.** And the Potency [2]?
**A.** inactive

**Q.** What about the Potency [3] of the same compound?
**A.** inactive

**Q.** And the Potency [4]?
**A.** inactive

**Q.** What about the Potency [5] of the same compound?
**A.** inactive

**Q.** What about the outcome [6] of the same compound?
**A.** inactive

**Q.** And the outcome [7]?
**A.** inactive

**Q.** What does the source list for `CC1C(OC(=O)c2ccccc2)C(O)C2C(C(=O)O)=COC(OC3OC(CO)C(O)C(O)C3O)C12` (configuration not stated)?
**A.** Potency [1]: inactive; Potency [2]: inactive; Potency [3]: inactive; Potency [4]: inactive; Potency [5]: inactive

**Q.** Which Potency [1] does the source give for `CC(C)/C=C1\NC(=O)C(C(C)C)n2c1nc1c(c2=O)C=CC=CO1` (configuration not stated) here?
**A.** inactive

**Q.** What about the Potency [2] of the same compound?
**A.** inactive

**Q.** And the Potency [3]?
**A.** inactive

**Q.** What about the Potency [4] of the same compound?
**A.** inactive

**Q.** What about the Potency [5] of the same compound?
**A.** inactive

**Q.** With `Cn1nnc(-c2ccc(-c3ccc(N4C[C@H](CO)OC4=O)cc3F)cn2)n1` as the compound, how does the Potency [1] read?
**A.** inactive

**Q.** What about the Potency [2] of the same compound?
**A.** inactive

**Q.** What about the Potency [8] of the same compound?
**A.** inactive

**Q.** What about the Potency [4] of the same compound?
**A.** inactive

**Q.** What about the Potency [5] of the same compound?
**A.** inactive

**Q.** Which Potency [1] does the source give for `C[C@@H]1C(=O)O[C@H](C)[C@H]1CC(=O)[C@](C)(O)[C@H]1CC[C@@]2(O)C3=CC(=O)[C@@H]4C[C@@H](O)[C@@H](O)C[C@]4(C)C3CC[C@]12C` (some centres not stated) here?
**A.** inactive

**Q.** What about the Potency [2] of the same compound?
**A.** inactive

**Q.** And the Potency [8]?
**A.** inactive

**Q.** What about the Potency [4] of the same compound?
**A.** inactive

**Q.** And the Potency [5]?
**A.** inactive

**Q.** With `COc1cc(Br)c(Nc2nc(-c3c(C)nc4ncccn34)cs2)c(Br)c1` as the compound, how does the Potency [1] read?
**A.** inactive

**Q.** What about the Potency [2] of the same compound?
**A.** inactive

**Q.** And the Potency [3]?
**A.** inactive

**Q.** What about the Potency [5] of the same compound?
**A.** inactive

**Q.** What does the source list for `COc1cc(-c2ncn(/C=C\C(=O)OC(C)C)n2)cc(C(F)(F)F)c1`?
**A.** Potency [1]: inactive; Potency [2]: inactive; Potency [8]: inactive

**Q.** For `COc1ccc([C@H]2CNC(=O)C2)cc1OC1CCCC1`, which Potency [1] is on record?
**A.** inactive

**Q.** What about the Potency [2] of the same compound?
**A.** inactive

**Q.** And the Potency [8]?
**A.** inactive

**Q.** What about the Potency [4] of the same compound?
**A.** inactive

**Q.** What about the Potency [5] of the same compound?
**A.** inactive

**Q.** What does the source list for `C=C(C)C(=O)OC1CC2(C)OC(=CC2=O)C(=C)CC2OC(=O)C(COC)C12` (configuration not stated)?
**A.** Potency [1]: inactive; Potency [2]: inactive; Potency [3]: 10.5 µM (active); Potency [4]: inactive; Potency [5]: inactive

**Q.** For `CCOCCn1nc(CC)c2nc(N3CCC(C(=O)O)CC3)nc(Nc3cc(C)ccn3)c21`, which Potency [1] is on record?
**A.** inactive

**Q.** What about the Potency [2] of the same compound?
**A.** inactive

**Q.** And the Potency [3]?
**A.** inactive

**Q.** What about the Potency [4] of the same compound?
**A.** inactive

**Q.** And the Potency [5]?
**A.** inactive

**Q.** Which Potency [1] does the source give for `Cc1cccc(/C=N/Nc2cc(N3CCOCC3)n3nc(-c4ccncc4)cc3n2)c1` here?
**A.** inactive

**Q.** And the Potency [2]?
**A.** inactive

**Q.** What about the Potency [3] of the same compound?
**A.** inactive

**Q.** What about the Potency [4] of the same compound?
**A.** inactive

**Q.** What about the Potency [5] of the same compound?
**A.** inactive

**Q.** What does the source list for `O=C(/C=C/c1ccc(O)cc1)OC1[C@H](O)CC(O)(C(=O)O)C[C@H]1O` (some centres not stated)?
**A.** Potency [1]: inactive; Potency [2]: inactive; Potency [3]: inactive; Potency [4]: inactive; Potency [5]: inactive

**Q.** Which Potency [1] does the source give for `C(#Cc1nc2ncccc2nc1OCCN1CCCC1)c1ccccc1` here?
**A.** inactive

**Q.** What about the Potency [2] of the same compound?
**A.** inactive

**Q.** What about the Potency [8] of the same compound?
**A.** inactive

**Q.** And the Potency [4]?
**A.** inactive

**Q.** Which results are given for `COC(=O)Cc1cc2c(c([N+](=O)[O-])c1)N(C(=O)CC[C@H](N)C(=O)O)CC2`?
**A.** Potency [1]: inactive; Potency [2]: inactive; Potency [3]: inactive; Potency [4]: inactive; Potency [5]: inactive

**Q.** With `C[C@]1(CO)CCC[C@]2(C)C3=C(CCC12)COC3` (some centres not stated) as the compound, how does the Potency [1] read?
**A.** inactive

**Q.** What about the Potency [2] of the same compound?
**A.** inactive

**Q.** And the Potency [3]?
**A.** inactive

**Q.** What about the Potency [5] of the same compound?
**A.** inactive

**Q.** With `Cc1ccccc1NC(=O)Nc1ccc(CC(=O)N(C)[C@@H](CC(C)C)C(=O)NCC[C@H](NC(=O)[C@@H]2CCCN2S(=O)(=O)c2cc(Cl)cc(Cl)c2)C(=O)O)cc1` as the compound, how does the Potency [1] read?
**A.** inactive

**Q.** And the Potency [2]?
**A.** inactive

**Q.** And the Potency [8]?
**A.** inactive

**Q.** And the Potency [4]?
**A.** inactive

**Q.** What about the Potency [5] of the same compound?
**A.** inactive
